The supplement of paper PMC12350171
Where a name gives a salt, the structure may show the parent alone. Values without a mark were called inactive.

Assays:
Conditions in all cases: 20 µM
P. vulgatus RND KO = assay: growth AUC normalised to DMSO control (median) (fraction of control); higher = less growth inhibition, active = hit call of the paper
Method in brief: (§1)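 In 96-well plates of mGAM seeded at OD578 0.01, strains that had been passaged twice overnight without oxygen were exposed to approved-drug library compounds at 20 μM with 1% DMSO. Hourly OD578 readings were taken for 24 h in an anaerobic incubator. The trapezoidal-rule area under the curve, with curves truncated at entry into stationary phase, was expressed relative to same-plate vehicle wells as the median of three biological replicates.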

P. vulgatus WT = assay: as above
Method in brief: as §1

[1] = tested on: S. enterica typhimurium WT; assay: as above
Method in brief: as §1

[2] = tested on: S. enterica typhimurium tolC KO; assay: as above
Method in brief: as §1

Shigella flexneri = assay: growth AUC normalised to DMSO control (fraction of control); higher = less growth inhibition, active = hit call of the paper
Method in brief: (§2)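 For the AUC endpoint, growth curves were integrated by the trapezoidal rule up to the exponential-to-stationary transition and normalised to DMSO controls on the same plate. The curves came from OD578 readings taken hourly for 24 h, in three biological replicates. Pathogens had been passaged anaerobically twice and inoculated at an OD578 of 0.01 into pre-reduced mGAM plates carrying 20 μM compound and 1% DMSO, sealed with breathable membranes. Medium for Haemophilus parainfluenzae also contained hemin and NAD.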

[3] = tested on: Yersinia pseudotuberculosis; assay: as above
Method in brief: as §2

Vibrio cholerae = assay: as above
Method in brief: as §2
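Wherever growth AUC normalised to DMSO control (median) is given: active when median AUC fell below 0.1.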

Row | SMILES | growth AUC normalised to DMSO control (P. vulgatus RND KO) | growth AUC normalised to DMSO control (P. vulgatus WT) | growth AUC normalised to DMSO control [1] | growth AUC normalised to DMSO control [2] | growth AUC normalised to DMSO control (Shigella flexneri) | growth AUC normalised to DMSO control [3] | growth AUC normalised to DMSO control (Vibrio cholerae)
1 | O=C1CN2Cc3c(ccc(Cl)c3Cl)N=C2N1 [Anagrelide] | 1.01 | 0.996 | 0.994 | 0.957 |  |  | 
2 | CCCCCCOc1ccccc1C(N)=O [Exalamide] | 1.01 | 1.04 | 1 | 0.917 |  |  | 
3 | Nc1nc2[nH]cnc2c(=S)[nH]1 [Tioguanine] | 1.01 | 1 | 0.907 | 0.876 |  |  | 
4 | O=C1C(=O)c2ccccc2C(O)=C1C1CCC(c2ccc(Cl)cc2)CC1 (configuration not stated) [Atovaquone] | 1.02 | 1.02 | 0.992 | 1.01 | 0.976 | 0.993 | 
5 | C[C@]12CC[C@@H]3c4ccc(O)cc4CC[C@H]3[C@@H]1C[C@@H](O)[C@@H]2O [Estriol] | 0.979 | 0.978 | 1 | 0.993 |  | 1.01 | 1.02
6 | CCC(=O)c1c(O)cc(O)cc1O [Flopropione] | 0.985 | 0.986 | 0.999 | 0.994 |  |  | 
7 | Cc1cn([C@H]2C[C@H](N=[N+]=[N-])[C@@H](CO)O2)c(=O)[nH]c1=O [Zidovudine] |  | 0.986 | 0.304 |  | 0.155 (active) | 0.781 (active) | 0.956
8 | Cc1nc(=O)c2cc(CN(C)c3ccc(C(=O)N[C@@H](CCC(=O)O)C(=O)O)s3)ccc2[nH]1 [Raltitrexed] | 1.04 | 0.997 | 1 | 0.991 |  |  | 
9 | Cn1c(=O)c2nc[nH]c2n(C)c1=O [Theophylline monohydrate] | 1.02 | 1.01 | 1.01 | 1 | 1.05 | 1.02 | 1.07
10 | Cc1ncc(C[n+]2csc(CCO)c2C)c(N)n1 [Thiamine hydrochloride] | 0.978 | 0.981 | 0.998 | 0.996 | 0.961 | 0.999 | 0.967
11 | CCN1CCN(Cc2ccc(Nc3ncc(F)c(-c4cc(F)c5nc(C)n(C(C)C)c5c4)n3)nc2)CC1 [Abemaciclib] | 0.994 | 0.961 | 1 | 0.909 |  |  | 
12 | NC(=O)OCC(COC(N)=O)c1ccccc1 [Felbamate] | 1 | 1.04 | 0.999 | 1 |  |  | 
13 | CN/C(=N\CCSCc1nc[nH]c1C)NC#N [Cimetidine] | 0.995 | 1.02 | 1 | 0.996 | 0.992 | 1 | 1
14 | CN[C@@H]1CCc2[nH]c3ccc(C(N)=O)cc3c2C1 [Frovatriptan succinate] | 1.02 | 1.02 | 1 | 1 |  |  | 
15 | CC(=O)Oc1cc2c(s1)CCN(C(C(=O)C1CC1)c1ccccc1F)C2 (configuration not stated) [Prasugrel] | 1.06 | 1.07 | 1.03 | 1.01 |  |  | 
16 | C[C@H](O)[C@H](O)[C@H]1CNc2[nH]c(N)nc(=O)c2N1 [Sapropterin dihydrochloride] | 1.04 | 1.05 | 1.01 | 0.977 |  |  | 

Row | SMILES | growth AUC normalised to DMSO control (P. vulgatus RND KO) | growth AUC normalised to DMSO control (P. vulgatus WT) | growth AUC normalised to DMSO control [1] | growth AUC normalised to DMSO control [2] | growth AUC normalised to DMSO control (Shigella flexneri) | growth AUC normalised to DMSO control [3] | growth AUC normalised to DMSO control (Vibrio cholerae)
17 | N=C(N)c1ccc(OCCCCCOc2ccc(C(=N)N)cc2)cc1 [Pentamidine isethionate] | 0.591 | 0.749 | 0.999 | 0.985 | 0.984 | 1.02 | 1.02
18 | CC(C)NC[C@@H](O)COc1cccc2ccccc12 [(R) Propranolol hydrochloride] | 0.978 | 0.988 | 0.984 | 0.983 | 1.02 | 0.999 | 1.02
19 | CC(C)NC[C@H](O)COc1cccc2ccccc12 [(S)-(-)-Propranolol hydrochloride] | 1.04 | 1.06 | 0.989 | 0.986 | 0.997 | 0.996 | 1.01
20 | NNc1nncc2ccccc12 [Hydralazine hydrochloride] | 1.01 | 1.04 | 0.996 | 0.992 | 1.04 | 1.03 | 1.06
21 | CCN(CC)C(=S)SSC(=S)N(CC)CC [Disulfiram] | 0.896 | 1.07 | 0.995 | 1 | 0.968 | 0.97 | 0.989
22 | CC(C)Nc1cccnc1N1CCN(C(=O)c2cc3cc(NS(C)(=O)=O)ccc3[nH]2)CC1 [Delavirdine] | 1.02 | 1.07 | 1.02 | 0.98 |  |  | 
23 | Cc1nc2n(c(=O)c1CCN1CCC(c3noc4cc(F)ccc34)CC1)CCCC2O (configuration not stated) [Paliperidone] | 0.976 | 0.958 | 0.997 | 0.985 |  |  | 
24 | CO[C@@H]1[C@@H](O[C@@H]2O[C@H](C)[C@@H](O[C@H]3C[C@@](C)(O)[C@@H](O)[C@H](C)O3)[C@H](N(C)C)[C@H]2O)[C@@H](CC=O)C[C@@H](C)[C@@H](O[C@H]2CC[C@H](N(C)C)[C@@H](C)O2)/C=C/C=C/C[C@@H](C)OC(=O)C[C@H]1OC(C)=O [Acetyl spiramycin] | 0.0119 (active) | 0.00707 (active) | 0.991 | 0.65 |  |  | 
25 | CN(C)c1ccc2nc3ccc(=[N+](C)C)cc-3sc2c1 [Methylene blue] | 1 | 1.02 | 0.98 | 0.862 |  |  | 
26 | Cc1ccnc2c1NC(=O)c1cccnc1N2C1CC1 [Nevirapine] | 0.995 | 1.01 | 1 | 1 |  |  | 
27 | CC(C)(C)C(=O)C(Oc1ccc(Cl)cc1)n1ccnc1 (configuration not stated) [Climbazole] | 0.968 | 0.984 | 0.993 | 0.953 |  |  | 
28 | Cc1[nH]cnc1CN1CCc2c(c3ccccc3n2C)C1=O [Alosetron hydrochloride] | 0.996 | 0.999 | 1 | 0.995 |  |  | 
29 | Cc1ccc(C(=O)c2cc(O)c(O)c([N+](=O)[O-])c2)cc1 [Tolcapone] | 0.474 | 0.0123 (active) | 0.993 | 0.91 |  |  | 
30 | CCOC(=O)c1c(N)sc2c1CCN(Cc1ccccc1)C2 [Tinoridine hydrochloride] | 0.91 | 0.852 | 0.989 | 0.969 |  |  | 
31 | CCOc1ccc2nc(S(N)(=O)=O)sc2c1 [Ethoxzolamide] | 0.965 | 1 | 0.997 | 0.998 |  |  | 
32 | CC(NN)c1ccccc1 (configuration not stated) [Mebanazine] | 0.898 | 0.871 | 1 | 0.99 |  |  | 
